Molecules are shown by their SMILES. Hit rate of the full screen: of about 350,000 compounds, about 5,500 (1.6%) were called active.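 The calls were made as follows: active = significant combined selectivity score with lowered wild-type GFP, culture density cut under 30%, mutant RFP and density less affected; inactive = any of these conditions unmet.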 Many of the other results were omitted from the sample, so actives are more common in it than they were.

The experiment in a line: GFP drop in mixed WT/humanized-ribosome E. coli culture – GFP/RFP fluorescence, OD600, single point, bacterial rRNA inhibitor project, primary screen (AID 720706). The following applies: E. coli WT GFP vs humanized-ribosome RFP mutants, 24 h; GFP signal change (wild-type ribosome): stronger effect = lower value, DMSO median 0, no signal -100; OD600 change: measured here: OD600 growth, DMSO median 0, no signal -100; RFP signal change: measured here: RFP humanized mutant strains, DMSO median 0, no signal -100, concentration not given here.
Consider `O=C(O)c1ccc(N/N=C/c2cn(-c3ccccc3)nc2-c2cccs2)cc1`, for which the GFP signal change (wild-type ribosome) is -27.8% (active), the OD600 change was -18.5% and the RFP signal change turned out to be -5.29%.

Consider `C[C@H](CO)N1C[C@H](C)[C@H](CN(C)C(=O)C2CC2)Oc2cc(-c3cccnc3)ccc2S1(=O)=O`, for which the GFP signal change (wild-type ribosome) was -1.18% (inactive), the OD600 change is 3.4% and the RFP signal change amounted to 0.533%.

On to `COCC(=O)Nc1ccc2c(c1)C(=O)N(C)C[C@@H](OC)[C@@H](C)CN(CC1CCCCC1)[C@@H](C)CO2`, for which the GFP signal change (wild-type ribosome) is 0.911% (inactive), the OD600 change is 5.47% and the RFP signal change came out at -0.068%.

Turning to `CO[C@H]1CN(C)C(=O)c2cc(NC(=O)c3cnccn3)ccc2OC[C@H](C)N(C(=O)C2CC2)C[C@H]1C`, the GFP signal change (wild-type ribosome) is 1% (inactive), the OD600 change is -0.758% and the RFP signal change was found to be -0.83%.

On to `Cc1cc(C)c2c(-c3ccc(F)cc3)c(C#N)c(=O)n(C)c2n1`, for which the GFP signal change (wild-type ribosome) was 2.75% (inactive), the OD600 change was 5.62% and the RFP signal change was -1.52%.

For the compound `Cn1cc(CCC(=O)NC2CC2)c2ccccc21`, the GFP signal change (wild-type ribosome) was 4.27% (inactive), the OD600 change is 10.1% and the RFP signal change is -0.645%.

Consider `O=C(NCCS(=O)(=O)N1CCN(c2ccccc2)CC1)c1ccco1`, for which the GFP signal change (wild-type ribosome) is -1.63% (inactive), the OD600 change is -7.54% and the RFP signal change was -1.71%.

Consider `CC=Cc1ccc2n(c1=O)C[C@@H]1[C@@H](CO)[C@H](C(=O)NCCc3ccccc3)N(C(C)=O)[C@H]21` (mixture of isomers), for which the GFP signal change (wild-type ribosome) is 0.861% (inactive), the OD600 change stood at 2.27% and the RFP signal change came to -0.668%.

Regarding `CCCNC(=O)N1[C@H](CO)[C@H]2c3ccccc3N(C(=O)Nc3cccc(Cl)c3)C[C@H]21`, the GFP signal change (wild-type ribosome) was -57.4% (inactive), the OD600 change worked out at -71.6% and the RFP signal change is -12.8%.

As to `O=C(Cn1cc(/C=N/NC(=O)c2cccc(C(F)(F)F)c2)c2ccccc21)Nc1ccc(F)cc1`, the GFP signal change (wild-type ribosome) was -1.48% (inactive), the OD600 change is -0.221% and the RFP signal change is -3.15%.

Take `O=S(=O)(Nc1ccc(O)c2ccccc12)c1ccc(OC(F)(F)F)cc1`: the GFP signal change (wild-type ribosome) was -28.6% (active), the OD600 change is -14.2% and the RFP signal change was -9.13%.

For `C=CCN(c1ccccc1C(=O)NCC(=O)OCC)S(=O)(=O)c1ccc(C)cc1`, the GFP signal change (wild-type ribosome) is 5.68% (inactive), the OD600 change was -1.3% and the RFP signal change is 1.08%.

For the compound `COc1cc(OC)c(OC)cc1CN1CCN(C(=O)c2cccc3ccccc23)CC1`, the GFP signal change (wild-type ribosome) is 9.36% (inactive), the OD600 change turned out to be 7.23% and the RFP signal change was 0.512%.

With `Cc1nc2ccc(NC(=O)c3cccc(S(=O)(=O)N4CCOCC4)c3)cc2s1`, the GFP signal change (wild-type ribosome) was -8.91% (inactive), the OD600 change is -4.27% and the RFP signal change amounted to -0.693%.

For `Cc1ccc(C(=O)Nc2ccccc2-c2ccccc2)cc1S(=O)(=O)Nc1ccccc1`, the GFP signal change (wild-type ribosome) was -14.3% (inactive), the OD600 change was -30.9% and the RFP signal change stood at -8.24%.

With `COc1cc(F)c(C2=CC(=O)CC(C)(C)C2)cc1F`, the GFP signal change (wild-type ribosome) is -21.1% (active), the OD600 change is -16.7% and the RFP signal change was 2.19%.

Take `COc1cnc(-c2ccccn2)nc1Oc1ccc(C(C)(C)C)cc1`: the GFP signal change (wild-type ribosome) was -55.5% (inactive), the OD600 change was found to be -80% and the RFP signal change was -19.6%.

Turning to `Cc1ccc(CSc2nsc(C)c2C#N)cc1`, the GFP signal change (wild-type ribosome) was -24.5% (active), the OD600 change was -7.04% and the RFP signal change was -1.18%.

With `O=C(c1cccc(F)c1)N1C[C@H]2[C@@H](c3ccccc31)[C@@H](CO)N2C(=O)Cc1ccccc1`, the GFP signal change (wild-type ribosome) is 2.22% (inactive), the OD600 change was 9.86% and the RFP signal change was -2.34%.

Regarding `C[C@H]1CN([C@@H](C)CO)C(=O)c2cc(C3=CCCC3)cnc2O[C@H]1CN(C)C(=O)Nc1ccc(F)cc1`, the GFP signal change (wild-type ribosome) was -0.884% (inactive), the OD600 change is 7.11% and the RFP signal change is -0.613%.

For `O=C(N/N=C/c1ccco1)c1ccc(NC(=O)C2CC2)cc1`, the GFP signal change (wild-type ribosome) was 33.5% (inactive), the OD600 change was 14.7% and the RFP signal change was 3.89%.

As for `CCN(c1cccc(C)c1)S(=O)(=O)c1ccc(-c2coc(C)n2)cc1`, the GFP signal change (wild-type ribosome) is -9.48% (inactive), the OD600 change was -35% and the RFP signal change was -6.13%.

With `COc1ccc(C(=O)C2CCCN(Cc3cccn3-c3ccccn3)C2)c(C)c1` (stereo not given), the GFP signal change (wild-type ribosome) was -15.2% (inactive), the OD600 change was -23% and the RFP signal change was found to be 0.721%.

`CCCNC(=O)N1C[C@H](C)[C@@H](OC)CN(C)C(=O)c2ccc(NS(=O)(=O)CC(F)(F)F)cc2OC[C@@H]1C`: the GFP signal change (wild-type ribosome) was -0.684% (inactive), the OD600 change is 1.48% and the RFP signal change is -1.07%.

As to `COc1ccc(N2CCN(C(=O)CCNC(=O)c3ccc(Br)cc3)CC2)cc1`, the GFP signal change (wild-type ribosome) was 4.67% (inactive), the OD600 change came to 3.67% and the RFP signal change came out at -1.33%.

Regarding `COc1ccc2c3c([nH]c2c1)[C@@H](CO)N(C(=O)C1CC1)CC31CCN(Cc2nccs2)CC1`, the GFP signal change (wild-type ribosome) was -6.7% (inactive), the OD600 change was -0.445% and the RFP signal change was -3.97%.

On to `COc1cccc(S(=O)(=O)N2C[C@@H](O)COC[C@H]3O[C@@H](CC(=O)N4CCOCC4)CC[C@@H]32)c1`, for which the GFP signal change (wild-type ribosome) was 0.378% (inactive), the OD600 change came to -0.728% and the RFP signal change is -3.58%.

For the compound `Cc1ccc2c(c1)C1C[N+](C)(CC(=O)c3ccccc3)CCC1N2C(=O)c1ccccc1Cl` (stereo not given), the GFP signal change (wild-type ribosome) is -33.1% (active), the OD600 change is -36.3% and the RFP signal change is 20.4%.

In the case of `CCNc1ccc(C(=O)OCC(=O)N2c3ccccc3NC(=O)C2(C)C)cc1[N+](=O)[O-]`, the GFP signal change (wild-type ribosome) is -25.9% (active), the OD600 change is -16.2% and the RFP signal change is -4.1%.

As for `Cc1ccccc1-c1cc(C(=O)NCc2cccs2)n(CC2CC(c3cccnc3)=NO2)n1` (stereo not given), the GFP signal change (wild-type ribosome) was -17.6% (active), the OD600 change is -10.9% and the RFP signal change was 5.68%.

Source of the values: PubChem BioAssay AID720706 (Broad Institute, 2013).
